PubChem BioAssay (Tox21)
Results filed as inconclusive are left out. The source made the active and inactive calls. Unless noted, the call rests on the fitted dose curve; in most records, active means well fitted curve in the direction sought with a large enough effect in the repeat runs; inconclusive means weak or mixed curves; inactive means no such curve, though single readings can be large; an effect the other way counts as inactive or inconclusive.

What was measured:
[1] = qHTS assay to identify small molecule antagonists of the vitamin D receptor (VDR) signaling pathway - cell viability counter screen (AID 743225); further: nearly all actives have a fitted effect of over 50% in size
Outline: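 Cytotoxicity counter screen read by CellTiter-Glo luminescence (30 min, room temperature) in the same wells as the VDR-bla antagonist readout. HEK 293T VDR-UAS-bla cells had 16 h at 37C with compound and 3 nM (final) 1-alpha,25-dihydroxyvitamin D3, then 2 h with FRET substrate.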

[2] = qHTS assay to identify small molecule agonists of the NFkB signaling pathway (AID 1159509; active means well fitted curve in the direction sought with a large enough effect in the signal ratio in the repeat runs, not every such curve was filed as active; the % refers to the signal ratio; further: series mostly up to about 61 µM)
Outline: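 Agonist activity was read as beta-lactamase-driven FRET change (460 and 530 nm emission, 405 nm excitation) following 1.5 hr substrate loading at room temperature. Beforehand, ME-180 NFkB-bla reporter cells were treated with compounds for 5 hr at 37 C.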

[3] = qHTS assay to identify small molecule agonists of the NFkB signaling pathway - cell viability counter screen (AID 1159515; calls by dose curve; further: series mostly up to about 61 µM; nearly all actives have a fitted effect of over 55% in size)
Outline: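 Counter screen run alongside the NFkB-bla agonist assay: ME-180 reporter cells exposed to compounds for 5 hr, then lysed with CellTiter-Glo in the same wells. Luminescence, read after 30 min, reflects viable cells.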

[4] = qHTS assay to identify small molecule agonists of the endoplasmic reticulum stress response signaling pathway (AID 1159516; active means well fitted activation curve with a large enough effect in the signal ratio in the repeat runs, not every such curve was filed as active; the % refers to the signal ratio)
Outline: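 For this screen, HeLa cells stably carrying beta-lactamase under the ER stress response element received test compounds, positive controls or DMSO for 5 hr at 37 C; B/G FRET substrate was then added and dual-wavelength emission recorded.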

[5] = qHTS assay to identify small molecule agonists of the endoplasmic reticulum stress response signaling pathway - cell viability counter screen (AID 1159517; calls by dose curve; further: series mostly up to about 61 µM; nearly all actives have a fitted effect of over 50% in size)
Outline: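 ESRE-bla HeLa cells (1,500/well) were plated overnight at 37 C and exposed to compounds for 5 hr. After the 2 hr beta-lactamase substrate read, CellTiter-Glo went into the same wells, and luminescence was read after 30 min at room temperature.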

[6] = qHTS assay to identify small molecule antagonists of the retinoid-related orphan receptor gamma (ROR-gamma) signaling pathway - cell viability counter screen (AID 1159520); further: nearly all actives have a fitted effect of over 50% in size
Outline: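 Cytotoxicity was read from cellular ATP (CellTiter-Glo luminescence) after 16 hr at 37 C with 1 uM doxycycline induction. The inducer was added 2 hr after compound transfer to Tet-on ROR gamma CHO cells.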

[7] = target: Nuclear receptor ROR-gamma (Homo sapiens) (UniProt P51449); test: qHTS assay to identify small molecule antagonists of the retinoid-related orphan receptor gamma (ROR-gamma) signaling pathway (AID 1159521; further: top concentration of the series differs between compounds; nearly all actives have a fitted effect of over 50% in size)
Outline: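 Antagonist read-out: drop in luminescence (ONE-Glo) from an RORE-LUC reporter in CHO cells with doxycycline-inducible ROR-gamma; 2 hr compound pretreatment, 1 uM doxycycline, 16 hr incubation at 37 C.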

[8] = qHTS assay to identify small molecule agonists of the AP-1 signaling pathway - cell viability counter screen (AID 1159525; calls by dose curve; further: nearly all actives have a fitted effect of over 55% in size)
Outline: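 Intracellular ATP by Cell Titer Glo luminescence (30 min, RT) in the same ME-180 AP-1-bla wells after the 5 h compound exposure at 37 °C. Normalised to tetra n-octyl ammonium bromide and DMSO controls.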

[9] = qHTS assay to identify small molecule agonists of the AP-1 signaling pathway (AID 1159526; calls by dose curve)
[10] = target: Retinoic acid receptor RXR-alpha (Homo sapiens) (UniProt P19793); test: qHTS assay to identify small molecule agonists of the RXR signaling pathway (AID 1159527; calls by dose curve; further: nearly all actives have a fitted effect of over 35% in size; further: potency means the concentration at half of the fitted maximal effect)
Chain of Retinoic acid receptor RXR-alpha (Homo sapiens) (P19793 whole entry, looked up): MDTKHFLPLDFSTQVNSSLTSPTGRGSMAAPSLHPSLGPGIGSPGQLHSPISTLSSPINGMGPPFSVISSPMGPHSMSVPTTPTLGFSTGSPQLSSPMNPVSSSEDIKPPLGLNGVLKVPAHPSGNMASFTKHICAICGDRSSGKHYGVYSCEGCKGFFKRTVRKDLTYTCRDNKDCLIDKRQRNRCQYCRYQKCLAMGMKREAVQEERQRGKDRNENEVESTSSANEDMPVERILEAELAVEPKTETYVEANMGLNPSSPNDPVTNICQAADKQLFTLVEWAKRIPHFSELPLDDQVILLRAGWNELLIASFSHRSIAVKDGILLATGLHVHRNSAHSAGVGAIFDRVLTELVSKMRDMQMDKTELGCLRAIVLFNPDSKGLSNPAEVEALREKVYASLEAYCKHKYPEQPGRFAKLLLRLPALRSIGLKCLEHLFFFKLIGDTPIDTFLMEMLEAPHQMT
Outline: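 Agonist-mode beta-lactamase reporter assay: HEK 293T RXR-alpha-UAS-bla cells treated 16 hr at 37 C with compounds, 9-cis retinoic acid as positive control. LiveBLAzer FRET substrate, 405 nm excitation, 460/530 nm emission.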

[11] = qHTS assay to identify small molecule agonists of the RXR signaling pathway - cell viability counter screen (AID 1159529)
Outline: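 CellTiter-Glo luminescence gave viability in the wells also read for beta-lactamase. Cells (RXR-alpha-UAS-bla HEK 293T, 2% charcoal-stripped FBS medium) had 5 hr plating, then 16 hr compound exposure at 37 C; tetraoctyl ammonium bromide served as positive control.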

[12] = qHTS assay to identify small molecule antagonists of the retinoid acid receptor (RAR) signaling pathway - cell viability counter screen (AID 1159551); further: nearly all actives have a fitted effect of over 35% in size
Outline: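 Measured by luminescent ATP detection, viability reflects C3RL4 cells treated 6 h at 37 C with test chemicals in the presence of 1 uM (final) retinol.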

[13] = qHTS assay to identify small molecule antagonists of the retinoic acid receptor (RAR) signaling pathway (AID 1159552; further: nearly all actives have a fitted effect of over 50% in size)
Outline: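 Luminescent RARE reporter read-out in C3RL4 cells: 6 hr co-treatment at 37 C of test compounds with retinol at 1 uM final. Cells plated overnight beforehand; luciferase reagent incubated 30 min at room temperature before reading.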

[14] = qHTS assay to identify small molecule agonists of the retinoic acid receptor (RAR) signaling pathway (AID 1159553); further: potency means the concentration at half of the fitted maximal effect
Outline: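 6 hr compound exposure (DMSO vehicle) of overnight-plated C3RL4 RARE-luc cells at 37 C; luminescence quantified after 30 min RT with luciferase reagent.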

Measured: Potency

COP(=O)(O)OC
inactive: all assays above

NC(=O)OCCCc1ccccc1
inactive: all assays above

C/C=C/CC#N
inactive: all assays above

CN1C(=O)COc2c(C(=O)NC3CN4CCC3CC4)cc(Cl)cc21 (centres undefined)
inactive: all assays above

NNCc1ccccc1
active: [10] 22.3 µM | [14] 2.48 µM
inactive: all other assays above

NCCOS(=O)(=O)O
inactive: all assays above

COc1cc(CCN)cc(OC)c1OC
inactive: all assays above

ClCC1CO1 (centres undefined)
inactive: all assays above

CCOP(=S)(OCC)Oc1ccc(Cl)cc1Cl
inactive: all assays above

O=C(Cl)OCc1ccccc1
inactive: all assays above

COC(=O)[C@@H](N)CCCN/C(N)=N/[N+](=O)[O-]
inactive: all assays above

CC(C)(N)Cc1ccccc1Cl
inactive: all assays above

O=C(O)C(Br)(Br)Br
inactive: all assays above

CCNc1nc(Cl)nc(NC(C)(C)C)n1
inactive: all assays above

O=CCCl
not listed: [14]
inactive: all other assays above

Cc1ccc(-c2nc3ccc(C)cn3c2CC(=O)N(C)C)cc1
active: [14] 23.7 µM
inactive: all other assays above

CCOC(=O)c1ncn2c1CN(C)C(=O)c1c(I)cccc1-2
inactive: all assays above

CCC(C(N)=O)N1CCCC1=O (centres undefined)
not listed: [14]
inactive: all other assays above

CCC(=O)OC1(c2ccccc2)CCN(C)CC1
inactive: all assays above
